Reference: the supplement of paper PMC7261846
Counter-ions that a name gives are not always drawn. ± gives the uncertainty stated by the source.

System: Candida albicans SNY425 biofilm
Assay: biofilm OD600 with compound plus antifungal (OD600 (absorbance)); higher = more biofilm remaining
[1] = assay detail: disruption of 24-h mature biofilm (compound + antifungal for a second 24 h)
[2] = assay detail: sustained inhibition (compound + antifungal during 90-min adherence and 24-h growth)

Structure (SMILES)	biofilm OD600 [1]	biofilm OD600 [2]
CC(C)C[C@H](NP(=O)(O)O[C@@H]1O[C@@H](C)[C@H](O)[C@@H](O)[C@H]1O)C(=O)N[C@@H](Cc1c[nH]c2ccccc12)C(=O)O [Phosphoramidon] + C[C@@H]1[C@H](O)[C@@H](C)/C=C/C=C/C=C/C=C/C=C/C=C/C=C/[C@H](O[C@@H]2O[C@H](C)[C@@H](O)[C@H](N)[C@@H]2O)C[C@@H]2O[C@](O)(C[C@@H](O)C[C@@H](O)[C@H](O)CC[C@@H](O)C[C@@H](O)CC(=O)O[C@H]1C)C[C@H](O)[C@H]2C(=O)O [amphotericin B] (first compound 12.5 µM)	0.28 ± 0.0089	0.211 ± 0.0094
Cc1ccc(S(=O)(=O)N[C@@H](Cc2ccccc2)C(=O)CCl)cc1 + C[C@@H]1[C@H](O)[C@@H](C)/C=C/C=C/C=C/C=C/C=C/C=C/C=C/[C@H](O[C@@H]2O[C@H](C)[C@@H](O)[C@H](N)[C@@H]2O)C[C@@H]2O[C@](O)(C[C@@H](O)C[C@@H](O)[C@H](O)CC[C@@H](O)C[C@@H](O)CC(=O)O[C@H]1C)C[C@H](O)[C@H]2C(=O)O [amphotericin B] (first compound 4 µM)	0.25 ± 0.011	0.158 ± 0.0081
NCCCC[C@H](N[C@@H](CCc1ccccc1)C(=O)O)C(=O)N1CCC[C@H]1C(=O)O [Lisinopril] + CC[C@H](C)C[C@H](C)CCCCCCCCC(=O)N[C@H]1C[C@@H](O)[C@@H](NCCN)NC(=O)[C@@H]2[C@@H](O)CCN2C(=O)[C@H]([C@H](O)CCN)NC(=O)[C@H]([C@H](O)[C@@H](O)c2ccc(O)cc2)NC(=O)[C@@H]2C[C@@H](O)CN2C(=O)[C@H]([C@@H](C)O)NC1=O [caspofungin] (first compound 12.5 µM)	0.258 ± 0.011	0.178 ± 0.023
CCN1C(=O)C=CC1=O [N-Ethylmaleimide] + OC(Cn1cncn1)(Cn1cncn1)c1ccc(F)cc1F [fluconazole] (first compound 4 µM)	0.278 ± 0.0073	0.113 ± 0.011
CC1(C)C[C@@H]1C(=O)N/C(=C\CCCCSC[C@H](N)C(=O)O)C(=O)O [Cilastatin] + OC(Cn1cncn1)(Cn1cncn1)c1ccc(F)cc1F [fluconazole] (first compound 12.5 µM)	0.271 ± 0.011	0.162 ± 0.012
CC1(C)C[C@@H]1C(=O)N/C(=C\CCCCSC[C@H](N)C(=O)O)C(=O)O [Cilastatin] + C[C@@H]1[C@H](O)[C@@H](C)/C=C/C=C/C=C/C=C/C=C/C=C/C=C/[C@H](O[C@@H]2O[C@H](C)[C@@H](O)[C@H](N)[C@@H]2O)C[C@@H]2O[C@](O)(C[C@@H](O)C[C@@H](O)[C@H](O)CC[C@@H](O)C[C@@H](O)CC(=O)O[C@H]1C)C[C@H](O)[C@H]2C(=O)O [amphotericin B] (first compound 12.5 µM)	0.293 ± 0.012	0.211 ± 0.015
O=C(O)CNC(=O)C(CS)Cc1ccccc1 (racemic) [DL-Thiorphan] + OC(Cn1cncn1)(Cn1cncn1)c1ccc(F)cc1F [fluconazole] (first compound 12.5 µM)	0.262 ± 0.0084	0.107 ± 0.0069
CC[C@H](C)[C@H](N)C(=O)N1CCSC1 [P32/98 hemifumarate salt] + OC(Cn1cncn1)(Cn1cncn1)c1ccc(F)cc1F [fluconazole] (first compound 12.5 µM)	0.249 ± 0.0087	0.128 ± 0.0045
CC(NC(=O)C(Cc1ccccc1)NC(=O)OCc1ccccc1)C(=O)CF (centres undefined) + CC[C@H](C)C[C@H](C)CCCCCCCCC(=O)N[C@H]1C[C@@H](O)[C@@H](NCCN)NC(=O)[C@@H]2[C@@H](O)CCN2C(=O)[C@H]([C@H](O)CCN)NC(=O)[C@H]([C@H](O)[C@@H](O)c2ccc(O)cc2)NC(=O)[C@@H]2C[C@@H](O)CN2C(=O)[C@H]([C@@H](C)O)NC1=O [caspofungin] (first compound 12.5 µM)	0.3 ± 0.005	0.185 ± 0.0046
Nc1ccc(CC(CC(=O)O)C(=O)O)cc1 [4-Amino-D, L-benzylsuccinic acid] + OC(Cn1cncn1)(Cn1cncn1)c1ccc(F)cc1F [fluconazole] (first compound 12.5 µM)	0.291 ± 0.009	0.12 ± 0.0067
O=C(NCCCCN1CCOCC1)c1cc2ccccc2o1 + C[C@@H]1[C@H](O)[C@@H](C)/C=C/C=C/C=C/C=C/C=C/C=C/C=C/[C@H](O[C@@H]2O[C@H](C)[C@@H](O)[C@H](N)[C@@H]2O)C[C@@H]2O[C@](O)(C[C@@H](O)C[C@@H](O)[C@H](O)CC[C@@H](O)C[C@@H](O)CC(=O)O[C@H]1C)C[C@H](O)[C@H]2C(=O)O [amphotericin B] (first compound 12.5 µM)	0.262 ± 0.0087	0.216 ± 0.013
CC(C)(C)NC(=O)[C@@H]1C[C@@H]2CCCC[C@@H]2CN1C[C@@H](O)[C@H](Cc1ccccc1)NC(=O)[C@H](CC(N)=O)NC(=O)c1ccc2ccccc2n1 [saquinavir] + CC[C@H](C)C[C@H](C)CCCCCCCCC(=O)N[C@H]1C[C@@H](O)[C@@H](NCCN)NC(=O)[C@@H]2[C@@H](O)CCN2C(=O)[C@H]([C@H](O)CCN)NC(=O)[C@H]([C@H](O)[C@@H](O)c2ccc(O)cc2)NC(=O)[C@@H]2C[C@@H](O)CN2C(=O)[C@H]([C@@H](C)O)NC1=O [caspofungin] (first compound 12.5 µM)	0.148 ± 0.0056	0.042 ± 0.0016
CCCC[C@@H](C=O)NC(=O)[C@H](CC(C)C)NC(=O)OCc1ccccc1 [Calpeptin] + C[C@@H]1[C@H](O)[C@@H](C)/C=C/C=C/C=C/C=C/C=C/C=C/C=C/[C@H](O[C@@H]2O[C@H](C)[C@@H](O)[C@H](N)[C@@H]2O)C[C@@H]2O[C@](O)(C[C@@H](O)C[C@@H](O)[C@H](O)CC[C@@H](O)C[C@@H](O)CC(=O)O[C@H]1C)C[C@H](O)[C@H]2C(=O)O [amphotericin B] (first compound 12.5 µM)	0.266 ± 0.0066	0.189 ± 0.01
C[C@H](NC(=O)[C@@H]1CCCN1C(=O)[C@@H]1CCCN1C(=O)[C@@H](O)[C@H](N)Cc1ccccc1)C(N)=O [Apstatin] + OC(Cn1cncn1)(Cn1cncn1)c1ccc(F)cc1F [fluconazole] (first compound 12.5 µM)	0.287 ± 0.01	0.118 ± 0.0072
CC(C)CCNC(=O)[C@H](CC(C)C)NC(=O)[C@H]1O[C@@H]1C(=O)O + C[C@@H]1[C@H](O)[C@@H](C)/C=C/C=C/C=C/C=C/C=C/C=C/C=C/[C@H](O[C@@H]2O[C@H](C)[C@@H](O)[C@H](N)[C@@H]2O)C[C@@H]2O[C@](O)(C[C@@H](O)C[C@@H](O)[C@H](O)CC[C@@H](O)C[C@@H](O)CC(=O)O[C@H]1C)C[C@H](O)[C@H]2C(=O)O [amphotericin B] (first compound 12.5 µM)	0.27 ± 0.0079	0.21 ± 0.0074
C[C@H](CS)C(=O)N1CCC[C@H]1C(=O)O [Captopril] + C[C@@H]1[C@H](O)[C@@H](C)/C=C/C=C/C=C/C=C/C=C/C=C/C=C/[C@H](O[C@@H]2O[C@H](C)[C@@H](O)[C@H](N)[C@@H]2O)C[C@@H]2O[C@](O)(C[C@@H](O)C[C@@H](O)[C@H](O)CC[C@@H](O)C[C@@H](O)CC(=O)O[C@H]1C)C[C@H](O)[C@H]2C(=O)O [amphotericin B] (first compound 12.5 µM)	0.285 ± 0.011	0.214 ± 0.0071
NC(N)=NCCC[C@H](NC(=O)[C@@H]1CCCN1C(=O)[C@H](N)Cc1ccccc1)C(=O)CCl + OC(Cn1cncn1)(Cn1cncn1)c1ccc(F)cc1F [fluconazole] (first compound 12.5 µM)	0.269 ± 0.0072	0.159 ± 0.011
O=C[C@@H]1CCCN1C(=O)[C@@H]1CCCN1C(=O)OCc1ccccc1 [Z-Prolyl-prolinal] + CC[C@H](C)C[C@H](C)CCCCCCCCC(=O)N[C@H]1C[C@@H](O)[C@@H](NCCN)NC(=O)[C@@H]2[C@@H](O)CCN2C(=O)[C@H]([C@H](O)CCN)NC(=O)[C@H]([C@H](O)[C@@H](O)c2ccc(O)cc2)NC(=O)[C@@H]2C[C@@H](O)CN2C(=O)[C@H]([C@@H](C)O)NC1=O [caspofungin] (first compound 12.5 µM)	0.261 ± 0.0097	0.153 ± 0.0098
O=C(O[C@@H]1Cc2c(O)cc(O)cc2O[C@@H]1c1cc(O)c(O)c(O)c1)c1cc(O)c(O)c(O)c1 [Epigallocatechin gallate] + OC(Cn1cncn1)(Cn1cncn1)c1ccc(F)cc1F [fluconazole] (first compound 12.5 µM)	0.262 ± 0.011	0.164 ± 0.01
CCOC(=O)c1ccc(OC(=O)CCCCCNC(=N)N)cc1 [Gabexate mesylate] + C[C@@H]1[C@H](O)[C@@H](C)/C=C/C=C/C=C/C=C/C=C/C=C/C=C/[C@H](O[C@@H]2O[C@H](C)[C@@H](O)[C@H](N)[C@@H]2O)C[C@@H]2O[C@](O)(C[C@@H](O)C[C@@H](O)[C@H](O)CC[C@@H](O)C[C@@H](O)CC(=O)O[C@H]1C)C[C@H](O)[C@H]2C(=O)O [amphotericin B] (first compound 12.5 µM)	0.281 ± 0.012	0.201 ± 0.0075
Cc1c(O)cccc1C(=O)N[C@@H](CSc1ccccc1)[C@H](O)CN1C[C@H]2CCCC[C@H]2C[C@H]1C(=O)NC(C)(C)C [nelfinavir] + OC(Cn1cncn1)(Cn1cncn1)c1ccc(F)cc1F [fluconazole] (first compound 12.5 µM)	0.255 ± 0.0099	0.121 ± 0.018
CCCCC[C@H](CC(=O)NO)C(=O)N[C@H](C(=O)N1CCC[C@H]1CO)C(C)C [Actinonin] + C[C@@H]1[C@H](O)[C@@H](C)/C=C/C=C/C=C/C=C/C=C/C=C/C=C/[C@H](O[C@@H]2O[C@H](C)[C@@H](O)[C@H](N)[C@@H]2O)C[C@@H]2O[C@](O)(C[C@@H](O)C[C@@H](O)[C@H](O)CC[C@@H](O)C[C@@H](O)CC(=O)O[C@H]1C)C[C@H](O)[C@H]2C(=O)O [amphotericin B] (first compound 12.5 µM)	0.255 ± 0.017	0.191 ± 0.0077
